Test results: PubChem BioAssay (Tox21)
Records with an inconclusive call do not appear. The source made the active and inactive calls. Calls follow the shape of the dose curve; as a rule, active = well fitted curve in the direction sought with a large enough effect in the repeat runs; inconclusive = weak or mixed curves; inactive = no such curve, though single readings can be large; an effect the other way counts as inactive or inconclusive.

Columns and labels:
[1] = qHTS RealTime-Glo MT Cell Viability Assay in HEK293 cells - 0 hour (AID 1224880); also: top concentration of the series differs between compounds; nearly all actives have a fitted effect of over 45% in size
In short: (§1)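 600 cells/well were plated with the nonlytic NanoLuc/prosubstrate reagent, pre-incubated 5 h, then given 23 nL of compound in DMSO. Incubation at 37 C for 40 h, with luminescence from viable-cell-reduced substrate read repeatedly from 0 h.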

[2] = A CellTox Green Cytotoxicity Assay to monitor cytotoxicity in HEK293 cells - 32 hour (AID 1224881); also: nearly all actives have a fitted effect of over 40% in size
In short: (§2)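 HEK293 cells, 600/well, were preincubated 5 hours and then exposed to compounds at 37 C for up to 40 hours. A cell-impermeant cyanine dye staining dead-cell DNA was read by fluorescence at 0, 8, 16, 24, 32 and 40 h time points.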

[3] = A CellTox Green Cytotoxicity Assay to monitor cytotoxicity in HepG2 cells - 0 hour (AID 1224882); also: nearly all actives have a fitted effect of over 35% in size
In short: (§3)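 HepG2 cells, 600/well, preincubated 5 h with CellTox Green dye, then exposed to Tox21 compounds in DMSO at 37 C for up to 40 h. Dead-cell DNA fluorescence read at the indicated time point.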

[4] = A CellTox Green Cytotoxicity Assay to monitor cytotoxicity in HepG2 cells - 32 hour (AID 1224883); also: nearly all actives have a fitted effect of over 50% in size
In short: as §3

[5] = A CellTox Green Cytotoxicity Assay to monitor cytotoxicity in HEK293 cells - 8 hour (AID 1224884); also: nearly all actives have a fitted effect of over 35% in size
In short: as §2

[6] = qHTS RealTime-Glo MT Cell Viability Assay in HepG2 cells - 16 hour (AID 1224885); also: nearly all actives have a fitted effect of over 50% in size
In short: (§4)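 HepG2 cells were seeded at 600 cells/well together with NanoLuc luciferase and a cell-permeant prosubstrate, preincubated 5 h at 37 C/5% CO2, then pin-dosed with compounds in DMSO. Nonlytic luminescence from viable cells was read at each time point.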

[7] = qHTS RealTime-Glo MT Cell Viability Assay in HEK293 cells - 24 hour (AID 1224886); also: top concentration of the series differs between compounds; nearly all actives have a fitted effect of over 50% in size
In short: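 HEK293 cells were seeded at 600 cells/well together with NanoLuc luciferase and cell-permeant prosubstrate, preincubated 5 h at 37 C/5% CO2, then given compound in DMSO by pintool. Luminescence from viable-cell prosubstrate reduction was read repeatedly over 40 h.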

[8] = qHTS RealTime-Glo MT Cell Viability Assay in HEK293 cells - 8 hour (AID 1224887); also: top concentration of the series differs between compounds; nearly all actives have a fitted effect of over 50% in size
In short: as §1

[9] = A CellTox Green Cytotoxicity Assay to monitor cytotoxicity in HEK293 cells - 16 hour (AID 1224888); also: nearly all actives have a fitted effect of over 35% in size
In short: as §2

[10] = qHTS RealTime-Glo MT Cell Viability Assay in HepG2 cells - 0 hour (AID 1224889); also: nearly all actives have a fitted effect of over 50% in size
In short: as §4

Measured: Potency

Cc1noc(NS(=O)(=O)c2ccc(N)cc2)c1C
inactive: [1] | [2] | [3] | [4] | [5] | [6] | [7] | [8] | [9] | [10]

Cc1ccc(S(=O)(=O)NC(=O)NN2CCCCCC2)cc1
inactive: [1] | [2] | [3] | [4] | [5] | [6] | [7] | [9] | [10]

C/C=C/c1ccc(OC)cc1
inactive: [1] | [2] | [3] | [4] | [5] | [6] | [7] | [8] | [9] | [10]

Nc1ccc(C(=O)O)cc1
inactive: [1] | [2] | [3] | [4] | [5] | [6] | [7] | [8] | [9] | [10]

CNC[C@H](O)c1cccc(O)c1
inactive: [1] | [2] | [3] | [4] | [5] | [6] | [7] | [8] | [9] | [10]

Cn1cc[nH]c1=S
inactive: [1] | [2] | [3] | [4] | [5] | [6] | [7] | [9] | [10]

O=c1ccc2ccccc2o1
inactive: [1] | [2] | [3] | [4] | [5] | [6] | [7] | [8] | [9] | [10]

O=C1NC(=O)c2ccccc21
inactive: [1] | [2] | [3] | [4] | [5] | [6] | [7] | [9] | [10]

Cc1ccc(C)c(OCCCC(C)(C)C(=O)O)c1
inactive: [1] | [2] | [3] | [4] | [5] | [6] | [7] | [8] | [9] | [10]

CCC1(c2ccccc2)C(=O)NCNC1=O
inactive: [1] | [2] | [3] | [4] | [5] | [6] | [7] | [9] | [10]

O=C(C1CCCCC1)N1CC(=O)N2CCc3ccccc3C2C1 (stereo unspecified)
inactive: [1] | [2] | [3] | [4] | [5] | [6] | [7] | [9] | [10]

CCCN(CCC)S(=O)(=O)c1ccc(C(=O)O)cc1
inactive: [1] | [2] | [3] | [4] | [5] | [6] | [7] | [9] | [10]

NC(N)=O
inactive: [1] | [2] | [3] | [4] | [5] | [6] | [7] | [9] | [10]

O=C(O)CS
inactive: [1] | [2] | [3] | [4] | [5] | [6] | [7] | [8] | [9] | [10]

CC(=O)Nc1nnc(S(N)(=O)=O)s1
inactive: [1] | [2] | [3] | [4] | [5] | [6] | [7] | [9] | [10]

O=C(O)c1cccc([N+](=O)[O-])c1
inactive: [1] | [2] | [3] | [4] | [5] | [6] | [7] | [8] | [9] | [10]

Nc1ccc(O)c(C(=O)O)c1
inactive: [2] | [3] | [4] | [5] | [6] | [7] | [8] | [9] | [10]
